Data: the supplement of paper PMC4954754
± gives the uncertainty stated by the source.

system: HEK293T-Rex XBP1-RLuc; assay: XBP1-RLuc splicing reporter activation, triplicate, relative to 500 nM thapsigargin (% of thapsigargin); higher = stronger IRE1/XBP1s reporter activation; conditions: 6.8 µM; 18 h; screen: confirmation
Experimental: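 HEK293T-Rex cells stably expressing the ERSE-firefly luciferase (BiP promoter, ATF6-preferring) or XBP1-splicing Renilla luciferase (IRE1/XBP1s) reporter, 1536-well plates, compound at 6.8 µM for 18 hr at 37 °C; luminescence read […] and expressed as % activation = 100*(compound - median DMSO)/(median 500 nM thapsigargin - median DMSO). Primary screen was single-pass; confirmation screen in triplicate (mean ± SD).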

SMILES	XBP1-RLuc splicing reporter activation
COc1cccc(/C=N\NC(=O)c2n[nH]c3c2CCC3)c1	2.25 ± 1
Cc1ccc(/C=N/NC(=O)c2cccc(F)c2)cc1	2.01 ± 0.32
CN1C(=O)/C(=C\c2ccc(O)c(O)c2)SC1=S	13.9 ± 1.8
COc1ccc(-c2csc(N(CC3CCCO3)C(=O)CCl)n2)cc1 (stereo not given)	2.74 ± 0.89
O=C(Nc1ccccc1O)c1ccc(NS(=O)(=O)c2cccc3cccnc23)cc1	14.2 ± 3.7
COc1cccc(-c2cc(C(=O)Nc3cc(C)ccc3O)no2)c1	12.6 ± 4.8
C/C(=N\NC(=O)c1n[nH]c2c1CCCC2)c1ccc(Br)cc1	2.87 ± 0.99
COc1ccc(-c2csc(-c3ccc(O)cc3)n2)cc1	8.78 ± 1.3
Cc1nn(-c2ccc(F)cc2)c2ncc(C(=O)NCc3ccco3)c(Cl)c12	110 ± 9.1
CC1(C)Cc2ccccc2/C(=C/C(=O)C(=O)N/N=C/c2ccc(O)c(O)c2)N1	16.2 ± 2.9
COc1ccc(/C=C(\C#N)c2nc(-c3ccco3)cs2)cc1O	4.32 ± 0.33
COc1ccc(/C=N/NC(=O)c2cccc(F)c2)cc1Br	1.01 ± 0.87
N#CC1=C(N)Oc2c(ccc3ccccc23)C1c1ccccc1 (stereo not given)	14.2 ± 1.1
O=C(N/N=C/c1ccc(O)c(O)c1)c1ccc(Br)cc1	20.9 ± 0.79
O=C(Nc1ccccc1O)c1cc2ccccc2o1	7.88 ± 0.66
COc1cccc(Nc2nc(-c3ccc(OC)c(F)c3)cs2)c1	1.64 ± 0.88
O=C(COC(=O)c1cc(O)c(O)c(O)c1)Nc1ccc(Br)cc1F	20.18 ± 0.15
C=CCNC(=O)c1sc2nc3cc(C)c(C)cc3cc2c1N	-0.518 ± 1.4
COc1ccc2c(Cl)c(C(=O)Nc3ccccc3C(N)=O)sc2c1	4.82 ± 1.1
Oc1ccc(-c2csc(-c3ccccc3)n2)cc1O	31.3 ± 3.1

SMILES	XBP1-RLuc splicing reporter activation
O=C(N/N=C/c1cccc(O)c1O)c1ccccn1	27 ± 0.75
NN1C(=O)/C(=C/c2ccc(O)c(O)c2)SC1=S	16.7 ± 0.56
Nc1cn(-c2ccccc2)nc1-c1cccs1	50.6 ± 2.8
N#Cc1c(NC(=O)/C=C/c2ccco2)sc2c1CCCC2	11.3 ± 1.3
CC(=O)c1cccc(Nc2nc(-c3ccc(O)c(O)c3)cs2)c1	21.8 ± 1.3
O=C1N/C(=C/c2ccc(O)cc2)C(=O)N1c1cccc(Cl)c1	61.1 ± 1.4
O=C(Nc1ccc(O)cc1)c1c(O)c2c([nH]c1=O)CCCC2	19 ± 0.94
Cc1ccc(O)c(NC(=S)NC(=O)/C=C/c2ccco2)c1	1.05 ± 0.43
CCOc1ccc(NC(=O)c2cccc(F)c2)c([N+](=O)[O-])c1	1.77 ± 2.1
Cc1ccc2nc(/C(C#N)=C/c3ccc(O)cc3)[nH]c2c1	13.8 ± 1.6
CN(c1ccccc1)S(=O)(=O)c1cccc(C(=O)NCCc2ccc(O)c(O)c2)c1	33.2 ± 0.95
Cc1ccc(/C=N/NC(=O)c2cccc(Cl)c2)cc1	0.915 ± 0.53
C=CCNC(=O)c1cc(-c2ccc(F)cc2)on1	1.92 ± 2.1
O=c1cc(-c2ccc(O)c(O)c2)oc2ccccc12	20.6 ± 1.5
Fc1ccc(-c2nnc3ccc(N4CCN(c5ccccn5)CC4)nn23)cc1	38.3 ± 2.6
N/C(=N\N=C\c1ccc(O)c(O)c1)c1nonc1N	19.5 ± 0.38
CCOc1cc(/C=C2/NC(=O)N(c3cccc(Cl)c3)C2=O)ccc1O	22.9 ± 1.5
CCCCCCc1ccc(-c2ncc(N)cn2)cc1	12.9 ± 0.42
O=[N+]([O-])c1ccc(N/N=C/c2ccccc2O)cc1	2.37 ± 0.96
Cc1cc(C)nc(Nc2nc(-c3ccc(O)c(O)c3)cs2)n1	13.9 ± 9.7
